Assay results as given in PubChem BioAssay (NCATS).
Records with an inconclusive call do not appear. Activity calls are given as the source filed them. Calls come from the whole dose curve; as a rule, active = well fitted curve in the direction sought with a large enough effect; inconclusive = small, poorly fitted or top-dose-only effect, or another doubt; inactive = no such curve, though single readings can be large; an effect the other way counts as inactive or inconclusive.

What was measured:
CRL-7250 = normal cell line; experiment: Cytotoxic Profiling of Annotated Libraries Using Quantitative High-Throughput Screening (AID 1296008); details: Five cell lines viability, CellTiter-Glo ATP luminescence, 48-72 h; max response: stronger effect = lower value; note: nearly all actives have a fitted effect of over 60% in size; for max response: % is set by controls: 0 for no effect and ±100 for the full control effect
Procedure, shortened: (§1)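 Compounds were pin-transferred onto cells and incubated 48 or 72 hr at 37 degree Celsius, 95% humidity. CellTiter-Glo was added, plates sat 10 min at room temperature, then ATP-coupled luminescence was imaged as the viability read-out.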

HEK293 = experiment: as above; details: Five cell lines viability, CellTiter-Glo ATP luminescence, 48-72 h; max response: stronger effect = lower value
Procedure, shortened: as §1

HaCat [1] = experiment: as above; details: Five cell lines viability, CellTiter-Glo ATP luminescence, 48-72 h; max response: stronger effect = lower value
Procedure, shortened: as §1

KB-3-1 = experiment: as above; details: Five cell lines viability, CellTiter-Glo ATP luminescence, 48-72 h; max response: stronger effect = lower value
Procedure, shortened: as §1

NIH3T3 [2] = experiment: as above; details: Five cell lines viability, CellTiter-Glo ATP luminescence, 48-72 h; max response: stronger effect = lower value
Procedure, shortened: as §1

HACAT [3] = experiment: qHTS assay to identify novel small-molecules to repurpose for Merkel cell carcinoma treatment (AID 1296009); details: MCC and control cell lines, CellTiter-Glo viability, 72 h; at 44.8 µM (top of the series) unless noted; note: nearly all actives have a fitted effect of over 60% in size
Procedure, shortened: (§2)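 qHTS format: cells treated with library compounds in DMSO across 8 (NPC) or 11 (MIPE) concentrations. Readout after 72 hr at 37 degree celsius was CellTiter-Glo luminescence.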

NIH3T3 [4] = experiment: as above; details: MCC and control cell lines, CellTiter-Glo viability, 72 h; at 44.8 µM (top of the series) unless noted
Procedure, shortened: as §2

C33A = experiment: Primary qHTS to identify gynecologic anti-cancer compounds using libraries of approved drugs and bioactive compounds (AID 1345084); details: Gynecologic cancer cell panel viability, ATPlite luminescence, 48 h; series mostly up to 57.5 µM; note: % is set by controls: 0 for no effect and ±100 for the full control effect; nearly all actives have a fitted effect of over 55% in size
Procedure, shortened: (§3)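 Cell viability after 48 h drug treatment, ATPlite luminescence readout; five doses.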

CASKI = experiment: as above; details: Gynecologic cancer cell panel viability, ATPlite luminescence, 48 h; series mostly up to 57.5 µM
Procedure, shortened: as §3

Es-2 = experiment: as above; details: Gynecologic cancer cell panel viability, ATPlite luminescence, 48 h; series mostly up to 57.5 µM
Procedure, shortened: as §3

HeLa = experiment: as above; details: Gynecologic cancer cell panel viability, ATPlite luminescence, 48 h; series mostly up to 57.5 µM
Procedure, shortened: as §3

Hek293T = experiment: as above; details: Gynecologic cancer cell panel viability, ATPlite luminescence, 48 h, control line for the selectivity index; series mostly up to 57.5 µM
Procedure, shortened: as §3

JEG-3 = experiment: as above; details: Gynecologic cancer cell panel viability, ATPlite luminescence, 48 h; series mostly up to 57.5 µM
Procedure, shortened: as §3

OV90 = experiment: as above; details: Gynecologic cancer cell panel viability, ATPlite luminescence, 48 h; series mostly up to 57.5 µM
Procedure, shortened: as §3

PA-1 = experiment: as above; details: Gynecologic cancer cell panel viability, ATPlite luminescence, 48 h; series mostly up to 57.5 µM
Procedure, shortened: as §3

CAOV3 = experiment: as above; details: Gynecologic cancer cell panel viability, ATPlite luminescence, 48 h; series mostly up to 57.5 µM
Procedure, shortened: as §3

CC1(C)CC[C@]2(C(=O)O[C@@H]3O[C@H](CO)[C@@H](O)[C@H](O)[C@H]3O)CC[C@]3(C)C(=CCC4[C@@]5(C)CC[C@H](O[C@@H]6O[C@H](C(=O)O)[C@@H](O[C@@H]7O[C@H](CO)[C@@H](O)[C@H](O)[C@H]7O)[C@H](O)[C@H]6O[C@@H]6O[C@H](CO)[C@@H](O)[C@H](O)[C@H]6O)C(C)(C)C5CC[C@]43C)C2C1 (stereo partly drawn)
inactive: max response (CRL-7250) -7.32% | max response (HEK293) -5.89% | outcome (HaCat [1]) | max response (KB-3-1) 9.55% | outcome (NIH3T3 [2]) | outcome (HACAT [3]) inactive [at 9.27 µM] | outcome (NIH3T3 [4]) inactive [at 9.27 µM] | activity change, negative = cytotoxicity (C33A) -1.12% [at 11.6 µM] | activity change, negative = cytotoxicity (CASKI) 8.01% [at 11.6 µM] | activity change, negative = cytotoxicity (Es-2) -12.1% [at 11.6 µM] | activity change, negative = cytotoxicity (HeLa) 0.908% [at 11.6 µM] | activity change, negative = cytotoxicity (Hek293T) 0.105% [at 11.6 µM] | activity change, negative = cytotoxicity (JEG-3) 18.6% [at 11.6 µM] | activity change, negative = cytotoxicity (OV90) 4.99% [at 11.6 µM] | activity change, negative = cytotoxicity (PA-1) 18.4% [at 11.6 µM]

CC(=O)NC1CC(=O)C23C(=O)NC(Cc4c[nH]c5ccccc45)C2C(C)=C(C)C(O)C3/C=C/CC(C)/C=C(/C)C(O)C1O (stereo not drawn)
inactive: max response (CRL-7250) -0.702% | max response (HEK293) 4.13% | outcome (HaCat [1]) | max response (KB-3-1) 0.623% | outcome (NIH3T3 [2]) | outcome (HACAT [3]) inactive [at 17.4 µM] | outcome (NIH3T3 [4]) inactive [at 17.4 µM] | Potency (C33A) | outcome (CASKI) | Potency (Es-2) | Potency (HeLa) | Potency (Hek293T) | Potency (JEG-3) | Potency (OV90) | Potency (PA-1)

C[C@@H]1O[C@@H](O[C@H]2[C@H](O[C@H]3[C@H](O[C@H]4CC[C@@]5(C)C(CC[C@]6(C)C5CC=C5[C@@H]7CC(C)(C)CC(=O)[C@]7(C)CC[C@]56C)[C@@]4(C)CO)O[C@H](C(=O)O)[C@@H](O)[C@@H]3O)O[C@H](CO)[C@H](O)[C@@H]2O)[C@H](O)[C@H](O)[C@H]1O (stereo partly drawn)
inactive: max response (CRL-7250) -2.01% | max response (HEK293) -1.03% | outcome (HaCat [1]) | outcome (KB-3-1) | max response (NIH3T3 [2]) 0.221% | outcome (HACAT [3]) inactive [at 9.27 µM] | activity change, negative = cytotoxicity (C33A) 0.189% [at 11.6 µM] | activity change, negative = cytotoxicity (CAOV3) 7.98% [at 11.6 µM] | activity change, negative = cytotoxicity (CASKI) 5.16% [at 11.6 µM] | activity change, negative = cytotoxicity (Es-2) -0.773% [at 11.6 µM] | activity change, negative = cytotoxicity (HeLa) 5.13% [at 11.6 µM] | activity change, negative = cytotoxicity (Hek293T) -1.22% [at 11.6 µM] | activity change, negative = cytotoxicity (JEG-3) 4.8% [at 11.6 µM] | activity change, negative = cytotoxicity (OV90) -8.44% [at 11.6 µM]

C=C1C2(C)CC3C4(C)OC(C5OC56C4=CC(=O)OC6(C)C)C3(C)C13C(=O)OC(C)C3(O)C2=O (stereo not drawn)
inactive: max response (CRL-7250) -6.5% | max response (HEK293) -4.51% | outcome (HaCat [1]) | max response (KB-3-1) 7.16% | max response (NIH3T3 [2]) 2.35% | outcome (HACAT [3]) inactive [at 17.4 µM] | Potency (C33A) | Potency (CAOV3) | outcome (CASKI) | Potency (Es-2) | Potency (HeLa) | Potency (Hek293T) | Potency (JEG-3) | Potency (OV90)

Cc1ccc([C@@H]2CC=C(C(=O)O)[C@H](c3ccc(C(C)(C)C)cc3)N2S(=O)(=O)c2ccc(C)cc2)cc1
inactive: outcome (CRL-7250) | max response (HEK293) -30.1% | outcome (HaCat [1]) | max response (KB-3-1) 3.45% | outcome (NIH3T3 [2]) | outcome (HACAT [3]) | outcome (NIH3T3 [4]) | Potency (C33A) | outcome (CASKI) | Potency (Es-2) | Potency (HeLa) | Potency (Hek293T) | Potency (JEG-3) | Potency (OV90) | Potency (PA-1)

CC12CC(O)C(O)C=C1c1cc(O)cc(O)c1C(=O)O2 (stereo not drawn)
inactive: max response (CRL-7250) -7.12% | max response (HEK293) -7.31% | outcome (HaCat [1]) | outcome (KB-3-1) | outcome (NIH3T3 [2]) | outcome (HACAT [3]) | outcome (NIH3T3 [4]) | Potency (C33A) | outcome (CASKI) | Potency (Es-2) | Potency (HeLa) | Potency (Hek293T) | Potency (JEG-3) | Potency (OV90) | Potency (PA-1)

C=CC(C)(C)C12Nc3c(ccc4c3OC(C)(C)C=C4)C1(O)CC1C(=O)N3CCCC3C(=O)N12 (stereo not drawn)
inactive: max response (CRL-7250) 0.0002% | max response (HEK293) -7.42% | outcome (HaCat [1]) | outcome (KB-3-1) | outcome (NIH3T3 [2]) | outcome (HACAT [3]) inactive [at 17.4 µM] | outcome (NIH3T3 [4]) inactive [at 17.4 µM] | Potency (C33A) | outcome (CASKI) | Potency (Es-2) | Potency (HeLa) | Potency (Hek293T) | Potency (JEG-3) | Potency (OV90) | Potency (PA-1)

COc1cnc(-n2cnc(C)n2)c2[nH]cc(C(=O)C(=O)N3CCN(C(=O)c4ccccc4)CC3)c12
inactive: outcome (CRL-7250) | max response (HEK293) -12.9% | outcome (HaCat [1]) | outcome (KB-3-1) | outcome (NIH3T3 [2]) | outcome (HACAT [3]) | outcome (NIH3T3 [4]) | Potency (C33A) | outcome (CASKI) | Potency (Es-2) | Potency (HeLa) | Potency (Hek293T) | Potency (JEG-3) | Potency (OV90) | Potency (PA-1)

O=C(O)c1cc(O[C@@H]2O[C@H](CO)[C@@H](O)[C@H](O)[C@H]2O)ccc1O
inactive: max response (CRL-7250) -1.11% | max response (HEK293) -8.21% | outcome (HaCat [1]) | max response (KB-3-1) 1.47% | outcome (NIH3T3 [2]) | outcome (HACAT [3]) | outcome (NIH3T3 [4]) | Potency (C33A) | outcome (CASKI) | Potency (Es-2) | Potency (HeLa) | Potency (Hek293T) | Potency (JEG-3) | Potency (OV90) | Potency (PA-1)

COc1ccc(S(=O)(=O)Nc2nc(-c3cccc([N+](=O)[O-])c3)cs2)cc1OC
inactive: max response (CRL-7250) -1.12% | max response (HEK293) 2.2% | outcome (HaCat [1]) | max response (KB-3-1) 6.48% | outcome (NIH3T3 [2]) | outcome (HACAT [3]) | outcome (NIH3T3 [4]) | Potency (C33A) | outcome (CASKI) | Potency (Es-2) | Potency (HeLa) | Potency (Hek293T) | Potency (JEG-3) | Potency (OV90) | Potency (PA-1)

C[C@]1(O)CC[C@@H]2C(C(=O)O)=CO[C@@H](O[C@@H]3O[C@H](CO)[C@@H](O)[C@H](O)[C@H]3O)[C@@H]21
inactive: max response (CRL-7250) -9.18% | max response (HEK293) -5.73% | outcome (HaCat [1]) | max response (KB-3-1) 0.108% | max response (NIH3T3 [2]) 1.11% | outcome (HACAT [3]) | Potency (C33A) | Potency (CAOV3) | outcome (CASKI) | Potency (Es-2) | Potency (HeLa) | Potency (Hek293T) | Potency (JEG-3) | Potency (OV90) | Potency (PA-1)
